High-throughput results from PubChem.
Rows were chosen to be rich in hits. Some 2.4% of all compounds tested hit in one or more screens of this group.
D2 ag-1 = activates the human D2 dopamine receptor | P14416 | HEK293 T-REx D2 cells, calcium flux agonist mode | activation, % at 2 µM | 340,000 compounds, 0.53% hits | AID 485358;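 active = activation over 3 SD above normal in the single-dose calcium agonist read, cut at about 30% in these data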; note: 0% is about no effect
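Agonism is scored from calcium flux in a force-coupled, inducible HEK293 cell line expressing D2, read kinetically for 180 s after compound addition against dopamine controls.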
D2 PAM-1 = human D2 receptor positive allosteric modulation; 360,000 compounds, 0.23% hits; potentiation, % (no concentration beside the values); AID 624464; DiscoveRx D2 beta-arrestin cells, luminescence, 90 min; 100% = 57 uM dopamine signal; in the data active = potentiation above about 50%; inconclusive = mostly about 30% to 49%
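PathHunter D2 cells, attached overnight at 37 deg C, received compound in DMSO plus dopamine at EC20 (50 nM final) for 90 min at 37 deg C. Beta-arrestin recruitment was read as luminescence after 1 h with detection reagent at ambient temperature.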
D2 PAM-2 = D2 dopamine receptor (human) potentiation; potentiation, % at 10 µM; P14416; 340,000 compounds, 0.34% hits; HEK293 T-REx D2, calcium flux, EC20 dopamine potentiation; AID 485347;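 active = potentiation over 3 SD above the plate norm, cut at about 30% in these data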; note: 0% is about no effect
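Cells plated with tetracycline inducer and held overnight at 30 C; calcium dye loaded 30–90 min at room temperature; baseline taken, compound added and read 180 s; EC20 dopamine then added and read 180 s.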
D2 antag = antagonists of human D2 dopamine receptor. P14416. HEK293 TREx D2 cells, calcium flux, dopamine EC80. inhibition, % at 10 µM. 340,000 compounds, 2% hits. AID 485344; in the data active = inhibition above about 30%; inactive = below that, where a call was filed; note: 0% is about no effect
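Tetracycline-induced HEK293 TREx cells expressing D2 receptor forced-coupled to calcium signalling, loaded with no-wash calcium dye. Compounds added and calcium flux read 180 s, then dopamine added at EC80 and read a further 180 s.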
D2 ag-2 = human D2 receptor agonism in beta-arrestin assay | activation, % (concentration not given with the values) | 360,000 compounds, 0.084% hits | DiscoveRx PathHunter D2 beta-arrestin, luminescence, 90 min; 100% = 57 uM dopamine signal | AID 624465 | P14416; in the data active = activation above about 40%; inconclusive = between about 15% and that limit
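DiscoveRx PathHunter D2 beta-arrestin cells (2,100/well) attached overnight, then compound-stimulated 90 min at 37 C in HBSS/10 mM HEPES/0.1% Tween-20 buffer; beta-galactosidase complementation read by luminescence after 1 h at ambient temperature. Dopamine 57 uM final (EC100) as control.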
D3 ag = activates human D3 dopamine receptor beta-arrestin recruitment | 2,300 compounds, 4% hits | Potency, µM (highest dose often 76.9 µM), for inactives: at the highest dose activation, usual class: activators | AID 720506 | shares compounds with D2 ag-1 | DiscoveRx D3 beta-arrestin cells, luminescence, 90 min;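 note: potency is the fitted concentration of half-maximal effect; 100% = dopamine control response; nearly all actives have a fitted effect of over 70% in size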
Target sequence (P35462 whole entry, looked up): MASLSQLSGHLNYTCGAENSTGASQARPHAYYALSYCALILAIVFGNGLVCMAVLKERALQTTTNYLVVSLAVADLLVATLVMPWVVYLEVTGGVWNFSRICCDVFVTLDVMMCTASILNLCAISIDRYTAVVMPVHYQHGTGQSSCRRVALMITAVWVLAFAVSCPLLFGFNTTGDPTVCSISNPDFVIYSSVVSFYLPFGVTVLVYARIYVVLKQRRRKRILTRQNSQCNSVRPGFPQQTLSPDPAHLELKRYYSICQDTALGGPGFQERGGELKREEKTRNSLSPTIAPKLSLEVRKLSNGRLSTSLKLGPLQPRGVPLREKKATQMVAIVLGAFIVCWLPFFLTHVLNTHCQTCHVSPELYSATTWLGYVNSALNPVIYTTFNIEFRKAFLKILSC
D2 ag-3 = activates human D2 dopamine receptor in D3 counterscreen; 2,300 compounds, 5.9% hits; DiscoveRx PathHunter D2 beta-arrestin, luminescence, 90 min; response scale: percent relative to full dopamine signal; Potency, µM (titrated, usually from 76.9 µM), for the others: top-dose activation, most hits filed as activators; AID 720507; shares compounds with D2 ag-1; note: potency is the fitted concentration of half-maximal effect; % of control where 0% means no effect; nearly all actives have a fitted effect of over 70% in size
Active calls of the source: *; ? = inconclusive; . = not tested or not shown. Unless noted, calls come from the whole dose curve; as a rule, active = well fitted activation curve with a large enough effect; inconclusive = small, poorly fitted or top-dose-only effect; inactive = flat fitted curve, though single readings scatter.

SMILES	D2 ag-1	D2 PAM-1	D2 PAM-2	D2 antag	D2 ag-2	D3 ag	D2 ag-3
CCOc1ccc(-n2c(SCc3nc(-c4ccc(C)cc4)no3)nnc2-c2ccncc2)cc1	47*	-8	-21	10	-4	-8%	-1%
O=C(c1cc(-c2ccco2)on1)N1CCN(c2ccccc2)CC1	45*	-4	-14	0	0	-5%	0%
Cc1ccc(CNC(=O)C2CCN(S(=O)(=O)c3cccc4nonc34)CC2)cc1	1	4	-2	-5	-2	.	.
Cc1cc(C)c(NC(=O)Cn2c(=O)n(CCC(=O)N3CCc4ccccc4C3)c(=O)c3ccccc32)c(C)c1	0	.	21	.	.	.	.
COc1ccc(/C=N\NC(=O)CCN2CCN(c3ccccc3)CC2)cc1OC	75*	-27	-30	56*	3	15%	21%
CSc1ccccc1NC(=O)C1C2CCC(C2)C1C(=O)O (centres undefined)	27	-5	-3	-3	-4	-11%	-4%
C[C@]12CCC(O)CC1CCC1C2CC[C@]2(C)C(c3cc(C(F)(F)F)n[nH]3)CCC12 (some centres undefined)	16	5	11	44*	-3	?	?
CC(=O)c1ccc(OCC(O)CN2CCN(c3ccc(F)cc3)CC2)cc1 (centres undefined)	83*	-16	-49	17	9	20%	24%
O=C(c1ccco1)N1CCN(Cc2ccc(Br)cc2)CC1	79*	?	-20	80*	58*	?	16µM*
COc1cc(C#Cc2c(-c3cncn3C)n(C)c3ccc(-c4cnc(OC)nc4)cc23)cc(OC)c1	-1	-20	9	7	3	-3%	-3%
CCN1CC2=C(OC(N)=C(C#N)C2c2cccs2)/C(=C/c2cccs2)C1 (centres undefined)	.	-28	.	.	-2	2%	0%
CC(C)N1CCN(Cc2ccccc2-c2ccco2)CC1CCO (centres undefined)	-2	-1	5	-12	-1	.	.
COc1ccc(C(=O)CSc2nc3cccnc3n2C)cc1	0	1	11	-14	-3	.	.
O=C(COC(=O)c1ccccn1)NC(=O)c1ccccc1	-1	-3	8	-11	-7	-4%	-6%
C=CCn1c(SCC(=O)NCC(c2ccccc2)N(C)C)nnc1C1CCCCC1 (centres undefined)	0	-11	14	17	-2	-10%	-2%
O=C(NCc1ccccc1Cl)c1ccc2oc(=O)n(Cc3ccccc3)c2c1	-1	.	5	.	.	.	.
CC(=O)Nc1ccc(C2=CC(=O)CC(C)(C)C2)cc1	-1	-7	1	-4	-10	-5%	-1%
Cc1cccc2cc(CNCC3CCCO3)c(Cl)nc12 (centres undefined)	45*	-6	-23	12	8	4%	20%
Cc1ccccc1NC(=O)CN1CCc2ccccc2C1	68*	-12	-24	40*	?	?	?
COc1ccc(S(=O)(=O)N(CC(=O)NC(C)c2ccccc2)c2ccc(C)cc2)cc1OC (centres undefined)	-1	.	-3	.	.	.	.
N#Cc1ccsc1NC(=O)CN1CCN(c2ccccc2)CC1	48*	1	-24	23	13	5%	19%
Cc1cccc(C)c1NC(=O)C1CCCN1S(=O)(=O)c1ccc(-c2ccc(=O)[nH]n2)s1 (centres undefined)	1	1	2	-4	-3	.	.
O=C(CN1CCN(C/C=C/c2ccccc2)CC1)NC(=O)NC1CCCCC1	23	-15	-34	71*	1	17%	11%
O=C(c1ccc(C(F)(F)F)cc1)N1CCC(c2noc(-c3ccc(S(=O)(=O)N4CCCC4)cc3)n2)CC1	1	.	7	.	.	.	.
CCCN1CCN(CCCNC(=O)c2cnn(-c3ccc(F)cc3)c2-n2cccc2)CC1	.	.	-8	.	.	.	.
COC(=O)[C@@H](CC(C)C)NS(=O)(=O)N(Cc1ccccc1)[C@@H](CC(C)C)C(=O)OC	-1	-4	-3	2	-3	-15%	-3%
CC(C)OCCCn1c(=O)c2ccccc2n2c(CCC(=O)N3CCN(c4ccccn4)CC3)nnc12	67*	1	-16	25	13	-2%	4%
